High-throughput results from PubChem.
SARS PLP yeast: qHTS of Yeast-based Assay for SARS-CoV PLP | Potency, µM (series often up to 32.9 µM), actives largely listed as activators | AID 485353, 2010 | hit rate 0.19% among 330,000 | S. cerevisiae expressing SARS-CoV PLpro, growth rescue; also: nearly all actives have a fitted effect of over 55% in size
Shiga toxin inh: A qHTS for Small Molecule Inhibitors of Shiga Toxin | Vero cells, Shiga toxin protein synthesis inhibition reporter | hit rate 9.2% among 290,000 | AID 2315, 2010 | inhibition, % at 38.7 µM; in the data active = inhibition mostly above about 28%, no sharp cut-off; inactive = mostly below about 43%
Pf growth 48h: Primary qHTS for delayed death inhibitors of the malarial parasite plastid, 48 hour incubation | hit rate 5.9% among 310,000 | Potency, µM (titrated, usually from 28.7 µM), actives largely listed as inhibitors | P. falciparum luciferase growth in erythrocytes, 48 h | AID 504832, 2011; active = well fitted inhibition curve with a large enough effect; inconclusive = small, poorly fitted or top-dose-only effect, or another doubt; inactive = no such curve, though single readings can be large or run the other way
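Luminescence readout; reporter = integrated firefly luciferase in P. falciparum. RBC culture at 2% hematocrit, 0.1% parasitemia final, 37 C/5% CO2; decreased signal taken as growth inhibition.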
NS1 function inh: qHTS Assay for Inhibitors of Influenza NS1 Protein Function; Potency, µM (doses to about 46.1 µM); hit rate 0.4% among 270,000; AID 2326, 2010; also: actives are rising curves; nearly all actives have a fitted effect of over 50% in size
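Growth recovery, yeast-based: influenza A NS1 expressed in S. cerevisiae causes slow growth, and suppressors are detected by OD600. The parent strain without NS1 is used as positive control.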
Pf growth 96h: Primary qHTS for delayed death inhibitors of the malarial parasite plastid, 96 hour incubation; P. falciparum luciferase reporter growth, 96 h; Potency, µM (top dose mostly 28.7 µM), hits mostly inhibitors; hit rate 6.9% among 320,000; active = well fitted inhibition curve with a large enough effect; inconclusive = small, poorly fitted or top-dose-only effect, or another doubt; inactive = no such curve, though single readings can be large or run the other way
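P. falciparum expressing integrated firefly luciferase grown in erythrocytes (2% hematocrit, 0.05% parasitemia final) with compounds for 96 hours at 37 C, 5% CO2. Growth inhibition read as loss of luminescence after adding luciferase detection reagent.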
CHX counter: Cycloheximide Counterscreen for Small Molecule Inhibitors of Shiga Toxin. hit rate 12% among 300,000. AID 2314, 2010. max response, %. cell reporter, cycloheximide protein synthesis inhibition counterscreen; in the data active = max response mostly above about 13%, no sharp cut-off; inactive = mostly below about 14%; also: read at 38.3 µM for the half of the compounds with a filed dose
Numbers stand for hits; - = inactive; ? = inconclusive; . = not tested or not shown; [ ] = dose if it differs, or a comment. Rows were chosen to be rich in hits. Some 21% of all compounds tested hit in one or more screens of this group. Unless noted, calls follow the shape of the full dose curve.

SMILES	SARS PLP yeast	Shiga toxin inh	Pf growth 48h	NS1 function inh	Pf growth 96h	CHX counter
CN(C(=O)c1ccc2c(=O)n3c(nc2c1)CCCCC3)c1ccccc1F	-	-	-	-	?	17
CC(NC(=O)COC(=O)c1cc2ccccc2cc1O)c1ccccc1 (stereo unspecified)	-	.	-	.	-	.
Cc1ccc(S(=O)(=O)NC2CCCc3ccccc32)cc1C (stereo unspecified)	-	-	.	-	-	-
CCCCNC(C(=O)Nc1ccc([N+](=O)[O-])cc1Br)c1ccccc1 (stereo unspecified)	-	-	-	-	-	-
Cc1ccc(C(=O)N/N=C\c2c(C)nn(-c3ccccc3)c2Cl)cn1	-	-	-	-	?	-
O=C(c1ccc(CS(=O)c2cccc(Cl)c2)o1)N1CCN(c2ccccn2)CC1 (stereo unspecified)	-	-	?	-	7.38µM	-
CCn1c2ccc(F)cc2c2nnc(NN)nc21	-	-	?	-	3.7µM	-
O=C(O)c1ccc(CNCc2cc(Cl)ccc2O)cc1	-	.	-	.	?	.
C=CCn1c(SCC(=O)N2CCc3ccccc3C2)nc2sc(C)cc2c1=O	-	-	?	-	?	-
CCOc1ccc(NC(=O)c2ccncc2)cc1	-	-	-	-	?	17
Cc1cc(=O)[nH]c(N/N=C/c2ccc(N(C)C)cc2)n1	-	49.6	-	-	?	24.2
Nc1cccnc1Oc1ccccc1F	-	-	-	-	-	-
COc1cccc(-c2cc(C(=O)Nc3ccncc3)c3ccccc3n2)c1	-	-	0.738µM	-	?	-
O=C1CCCC2=C1C(c1cccs1)Nc1ccc3ncccc3c12 (stereo unspecified)	-	-	-	-	-	-
CCOC(=O)/C=C/C(=O)OCC(=O)Nc1cccc(Cl)c1Cl	-	-	-	.	-	-
CC(=O)O[C@@]1(C)C[C@@H](O)[C@]2(O)C=CO[C@@H](O[C@@H]3O[C@H](CO)[C@@H](O)[C@H](O)[C@H]3O)[C@@H]21	-	.	-	.	-	.
CCOC(=O)Nc1ccc2c(c1)nc(CN1CCCCC1)n2C	-	-	-	-	-	23.4
O=C(CN1CCN(Cc2ccccc2Cl)CC1)N/N=C/C=C/c1ccco1	-	-	-	-	-	-
COc1cc2c(cc1OC)C(Cc1ccc(O)c(Oc3ccc(C[C@H]4c5cc(OC)c(OC)cc5CCN4C)cc3)c1)N(C)CC2 (stereo partly specified)	-	.	.	.	.	.
O=C(ONC1=NCCCCC1)c1ccc(Cl)cc1	-	-	?	-	.	17
CCN(CC)c1ccc(NC(=O)c2ccccc2F)cc1S(=O)(=O)Nc1ccccc1OC	-	-	4.65µM	-	10.4µM	-
CCOCCCNC(=O)c1ccccc1OC1CCN(S(C)(=O)=O)CC1	-	-	-	-	-	12
COCCCN=C1NN=C(c2cc(C)n(-c3ccccc3F)c2C)CS1	-	-	-	.	-	-
Cc1nc(CC(=O)N2CCN(c3cccc(C)c3C)CC2)cs1	-	-	-	-	?	-
O=C(Nc1cccc(Oc2ccc3c(c2)C(=O)NC3=O)c1)c1cccs1	-	-	-	-	-	-
SMILES	SARS PLP yeast	Shiga toxin inh	Pf growth 48h	NS1 function inh	Pf growth 96h	CHX counter
O=[N+]([O-])c1ccc(N/N=C/c2cccnc2)cc1	-	41	-	-	?	33
Cc1ccc(NC(=O)c2ccc3ccccc3n2)cc1S(=O)(=O)N(C)C	-	79	-	.	-	27
O=C(NCC1CCCO1)c1nn2c(C(F)(F)F)cc(-c3ccc(Br)o3)nc2c1Br (stereo unspecified)	-	-	?	-	-	-
OC1CCCN(C(=S)Nc2ccc(SC(F)F)cc2)C1 (stereo unspecified)	-	34.3	-	-	-	26.6
N#Cc1c2n(c(=S)n(-c3ccccc3)c1=O)CCCCC2	-	-	?	.	-	14
Cc1cccc(/C(N)=N/OC(=O)c2cccs2)c1	-	106	-	-	-	71
CCN1C(=O)[C@H]2[C@@H](c3ccc(Cl)cc3)N3C(=O)CN(CC4CC4)C(=O)[C@@]3(C)[C@H]2C1=O	-	-	-	-	-	-
O=C(Nc1ccc(C(F)(F)F)cc1)c1cc(-c2cccnc2)nc2ccc(Br)cc12	-	-	0.37µM	-	?	-
N#Cc1ccccc1CN1C(=O)NC(Cc2c[nH]c3ccccc23)C1=O (stereo unspecified)	-	-	?	-	-	-
O=C(NCCCNC(=O)c1cnccn1)c1cccc(F)c1	-	-	-	-	?	-
O=C(NCCOC(=O)c1ccccc1)c1ccc([N+](=O)[O-])cc1	-	-	-	-	?	-
COCCN(CC1CCCN(C2Cc3ccccc3C2)C1)C(=O)CSC (stereo unspecified)	-	-	?	-	?	-
Cc1ccc(-c2nn(C)c(=O)c3ccccc23)cc1CNC(=O)NC1CCCCC1	-	-	-	-	-	-
c1ccc2[nH]c(NCc3ccc4c(c3)OCO4)nc2c1	-	62.7	-	-	-	34.4
CC(C)OC(=O)/C(=C/c1ccc(Br)cc1)NC(=O)c1ccco1	-	-	-	-	13.1µM	-
Cc1nn(C(C)(C)C)c(OC(=O)C2CCCC2)c1S(=O)(=O)c1ccccc1	-	-	-	-	10µM	-
COc1ccc(Cc2nc3ccc(C(=O)NCc4cc(C)no4)cc3o2)cc1OC	-	-	?	-	?	-
O=C(O)COc1ccccc1/C=N/NC(=O)c1ccc2c(c1)OCCO2	-	-	-	-	?	-
CCOC(=O)C(=CNc1cscc1S(=O)(=O)C(C)C)C(=O)OCC	-	-	?	-	?	-
COC(=O)c1ccc(COC(=O)CNC(=O)c2ccc(-c3ccccc3)cc2)cc1	-	46	-	-	-	68
